Screening results: PubChem, Broad Institute
miR122 inh – miR-122 sensor activation; Huh7 psiCHECK-miR122 Renilla luciferase sensor, 48 h; 340,000 tested, 0.14% active; activation, % at 12.5 µM;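 active = mean activation of 30% or more, with every replicate also reaching 30%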;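 note: higher luciferase signal means stronger suppression of miR-122 activity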
Of the large screens only hits and unclear results are named; the others gave an inactive call. This excerpt belongs to a sample that is enriched for hits.

CC12CCC3C(CCC4(O)CC(O)CCC34C=O)C1(O)CCC2C1=CC(=O)OC1 (configuration not stated)	none
CC(C)C(NC(=O)C(C(C)C)N(C)C)C(=O)N(C)C(C(=O)N1CCCC1C(=O)N1CCCC1C(=O)NCc1ccccc1)C(C)C (configuration not stated)	none
c1ccc(-c2cc(-c3ccccc3)[n+](-c3ccccc3)c(-c3ccccc3)c2)cc1	miR122 inh 59.2
COc1ccc2c(c1)c(CCN)c(C)n2Cc1ccccc1	miR122 inh 51.6
Oc1ccc(/C=N/NP(=S)(c2ccccc2)c2ccccc2)cc1	none
O=c1c2ccccc2nc(/C=C/c2ccc([N+](=O)[O-])o2)n1-c1ccc(O)cc1	none
